From PubChem BioAssay AID1416 (The Scripps Research Institute Molecular Screening Center, 2008)
The whole screen tested about 220,000 compounds, of which about 370 (0.17%) were called active.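 How the source made its calls: active means inhibition above the mean inhibition of all tested compounds plus 3 SD, set separately per screening campaign (cut at about 2.9% in these data); inactive means the rest.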 The sample as a whole holds a higher share of actives than the screen did.

The molecules below were run against Eukaryotic translation initiation factor 2-alpha kinase 3 (Homo sapiens) (UniProt Q9NZJ5) (assay: block of dimerizer-induced PERK translation repression, primary screen, PERK inhibitor project, CHO PERK-DD cells, SEAP luminescence, HTS (AID 1416;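 further: PERK kinase domain activated by AP20187 dimerizer at 100 nM; 0% = DMSO with dimerizer and 100% = rapamycin at 8.4 µM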)). Conditions: CHO PERK-DD fusion, SEAP luminescence translation reporter; at 5.6 µM; active compounds read high.
Sequence of Eukaryotic translation initiation factor 2-alpha kinase 3 (Homo sapiens) (Q9NZJ5 whole entry, looked up, the tested form may be a part): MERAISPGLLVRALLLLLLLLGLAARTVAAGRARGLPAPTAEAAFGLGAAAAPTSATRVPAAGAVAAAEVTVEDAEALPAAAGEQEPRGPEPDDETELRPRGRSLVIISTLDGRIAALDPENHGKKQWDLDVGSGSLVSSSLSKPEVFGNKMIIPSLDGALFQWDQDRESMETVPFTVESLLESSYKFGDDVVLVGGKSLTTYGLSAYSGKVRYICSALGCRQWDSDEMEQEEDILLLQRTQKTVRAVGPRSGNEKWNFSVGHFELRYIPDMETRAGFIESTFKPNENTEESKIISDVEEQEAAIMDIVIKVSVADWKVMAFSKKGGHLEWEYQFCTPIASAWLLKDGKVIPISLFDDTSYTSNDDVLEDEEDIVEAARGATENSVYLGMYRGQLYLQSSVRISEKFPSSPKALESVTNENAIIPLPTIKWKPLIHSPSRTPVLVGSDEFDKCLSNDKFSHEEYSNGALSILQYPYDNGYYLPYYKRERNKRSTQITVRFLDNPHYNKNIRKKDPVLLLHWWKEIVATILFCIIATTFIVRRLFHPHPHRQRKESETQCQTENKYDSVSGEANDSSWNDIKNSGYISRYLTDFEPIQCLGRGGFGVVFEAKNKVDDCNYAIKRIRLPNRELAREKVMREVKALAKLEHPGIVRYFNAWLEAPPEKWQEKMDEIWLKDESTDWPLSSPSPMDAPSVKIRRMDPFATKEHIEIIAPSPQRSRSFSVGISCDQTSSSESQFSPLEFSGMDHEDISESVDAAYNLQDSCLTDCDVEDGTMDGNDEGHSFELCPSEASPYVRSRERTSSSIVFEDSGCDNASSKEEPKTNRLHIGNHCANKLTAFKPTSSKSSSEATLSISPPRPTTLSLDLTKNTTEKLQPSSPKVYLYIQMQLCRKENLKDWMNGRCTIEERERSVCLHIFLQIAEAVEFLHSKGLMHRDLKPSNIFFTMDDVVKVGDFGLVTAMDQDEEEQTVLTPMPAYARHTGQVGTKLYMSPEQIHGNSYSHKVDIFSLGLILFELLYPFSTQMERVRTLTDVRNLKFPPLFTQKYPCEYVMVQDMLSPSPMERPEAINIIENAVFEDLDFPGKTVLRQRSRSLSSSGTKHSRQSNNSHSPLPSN

inhibition, active:
O=C(Nc1ccccc1)OCc1cc(-c2ccc(Cl)cc2)on1 3.15%
O=C1C(Cc2ccc(O)cc2)NC(=S)N1Cc1ccccc1 (stereo unspecified) 3.13%
Cc1cc(-c2n[nH]c(=S)n2-c2ccc(C)c(C)c2)no1 3.32%

inhibition, inactive:
O=C(NNc1cc(Cl)cc(Cl)c1)c1c(F)cccc1Cl 0.97%
NC(=O)c1ccc(N2CCOCC2)nc1 2.55%
CN(C)S(=O)(=O)c1ccc(NC(=O)N2CCOCC2)cc1 0.79%
COc1cc(/C=C/C(=O)OCC(=O)NC(=O)NCc2ccccc2)ccc1OCC#N 0.97%
Cc1cccc(C)c1NC(=O)Nc1ccccc1-n1ccnc1 1.72%
Cc1ccc(S(=O)(=O)N(Cc2ccc(Cl)cc2)c2ccccc2C(=O)NCc2cccnc2)cc1 -0.82%
O=C(Nc1ccc2c(c1)C(=O)OC2)Nc1cccc2ccccc12 1.57%
Cc1c(-c2ccccc2)cn2c1-c1ccc(C)n1CC2 0.83%
CCOc1cnc(C(=O)NNC(=O)c2ccccc2Br)o1 1.53%
O=C(Nc1cccc(F)c1)N1C2CCC1CC(O)(c1cccnc1)C2 (stereo unspecified) 0.63%
Cc1cc(NC(=O)CCC(=O)N(CC(=O)NCC2CCCO2)c2ccccc2C)no1 (stereo unspecified) 0.7%
COc1cc(/C=N/NC(=O)Nc2ccccc2)ccc1OCCOc1ccccc1C 0.13%
COc1ccc(-c2csc(NC(=O)COC(=O)c3ccc(Br)o3)n2)cc1 0.82%
CC1CC(=S)Nc2ccccc2N1Cc1ccccc1 (stereo unspecified) 0.04%
COC(=O)CSc1nc2c(c(C3CC=CCC3)c1C#N)CCC2 (stereo unspecified) 0.22%
CSCC[C@H](NC(=O)NCCc1ccc(F)cc1)C(=O)O 0.4%
COc1c(N2CCN(C(=S)Nc3ccccc3F)C(C)C2)c(F)cc2c(=O)c(C(=O)O)cn(C3CC3)c12 (stereo unspecified) 1.87%
CCN(CC)CCNc1ccc(Cl)cc1[N+](=O)[O-] -0.09%
Cc1nn(Cc2ccccc2Cl)c(C)c1NC(=O)Cn1nc([N+](=O)[O-])c(Cl)c1C -0.58%
COc1cccc(C2SCC(=O)N2c2cccc(C)c2)c1OC (stereo unspecified) 0.28%
Cc1cc(NC(=O)/C=C/C(=O)N(c2ccccc2C)C(C(=O)NC2CCCC2)c2ccc(F)cc2)no1 (stereo unspecified) 2.4%
CN1CCN(CCC(=O)N/N=C/C=C2\N(C)c3ccccc3C2(C)C)CC1 0.12%
COC(=O)C1=C(C)NC(=O)CC1c1ccccc1OC (stereo unspecified) 0.25%
O=C(CN1CCN(S(=O)(=O)c2ccc3ccccc3c2)CC1)NC(=O)NC1CCCCC1 -1.71%
CC(=O)NCC(=O)N(Cc1ccco1)C1(C(=O)NC2CCCC2)CCCCC1 0.44%
O=S(=O)(NCC1OCCc2ccccc21)c1ccccc1 (stereo unspecified) 0.47%
COc1ccc(NC(=S)Nc2ccc(S(N)(=O)=O)cc2)c(C)c1 1.02%
CCOc1ccc(C(=O)NC(=S)Nc2ccc(N3CCOCC3)c(Cl)c2)cc1[N+](=O)[O-] 1.74%
CCc1cc(C(N)=O)c(NC(=O)c2ccc(OC)cc2)s1 0.45%
CS/C(=C\[N+](=O)[O-])Nc1ccc(C)cc1 1.47%
Cc1c(C(=O)N(Cc2ccccc2)Cc2cccnc2)cnn1-c1ccc(F)cc1 -0.72%
Cc1cccc(C(=O)Nc2ccc(C(=O)/C=C/c3cccs3)cc2)c1 -1.44%
CCOc1ccc(CCNC(=O)C(CC)n2nc(C)n3c(cc4sccc43)c2=O)cc1OCC (stereo unspecified) -0.56%
CCn1cc(CN2CCCC(CNS(=O)(=O)Cc3ccccc3)C2)cn1 (stereo unspecified) 1.56%
CCC(C)NCCOCCOc1ccc(Br)cc1C (stereo unspecified) -0.24%
CC(C)CNC(=O)CC(NCC(C)C)C(=O)O (stereo unspecified) 0.39%
O=C(NC(=O)c1cc(OCC(F)(F)F)ccc1OCC(F)(F)F)Nc1ccccc1 0.87%
Cc1ccccc1C(=O)Nc1ccc(N2CCCCCC2)cc1 -0.25%
Cc1ccc(S(=O)(=O)NCC(=O)N(CC(=O)NC(C)(C)C)Cc2cccs2)cc1 1.04%
CCc1ccc(N(CC(=O)Nc2sc3c(c2C(=O)OC)CCCC3)S(C)(=O)=O)cc1 0.54%
Cc1cccc(C)c1NC(=S)N(Cc1cccnc1)Cc1ccccc1Cl -0.05%
O=C(NNC(=O)C1CCN(c2ncccn2)CC1)c1ccccc1 1.78%
COc1cc(NS(=O)(=O)c2ccc(NC(=O)CN3C(=O)c4ccccc4C3=O)cc2)ncn1 2.32%
Cc1c(C=O)n(C)n(-c2ccccc2)c1=O 0.28%
C=C(C)C1CC=C(C)/C(=N\NC(=O)CNc2ccccc2OC)C1 (stereo unspecified) 0.13%
O=[N+]([O-])c1ccc(NCCCO)c(C(F)(F)F)c1 0.52%
O=C(COC(=O)c1cnc(Cl)c(Cl)c1)NCc1ccco1 -0.25%
CC1=NN(C(C)C)C(=O)C1 0.1%
CN(C)S(=O)(=O)c1cccc(NC(=S)NCc2ccc3c(c2)OCO3)c1 -0.05%
COC(OC)c1ccnc(SCc2ccccc2Cl)n1 1.69%
CCN(CC)CCOC(=O)c1ccc(NC(=O)CNC(=O)c2ccccc2)cc1 2.02%
O=C(COc1ccc([N+](=O)[O-])cc1Cl)Nn1cnnc1 0.99%
CCSc1ccccc1C(=O)NCc1ccc(OC)cc1 0.41%
CC1=C(C(=O)N(C)C)C(c2ccccc2OC(F)F)NC(=O)N1 (stereo unspecified) 1.73%
COc1ccc([N+](=O)[O-])cc1N(CC(O)Cn1nnc2ccccc21)S(=O)(=O)c1ccc(C)cc1 (stereo unspecified) -0.77%
CCOC(=O)c1ccc(COC(=O)CCc2nc(-c3ccccc3)c(-c3ccccc3)o2)cc1 -0.32%
CN(C)/C=C(/C(=O)c1ccc(Cl)c(Cl)c1)c1nnnn1-c1ccccc1 1.85%
NCC(=O)c1cccc2ccc[n+]([O-])c12 -0.12%
